APOBEC3G inh: inhibitors of human APOBEC3G DNA deaminase; inhibition, % at 20 µM; Q9HC16; recombinant A3G, ssDNA deamination FAM/TAMRA fluorescence; 330,000 tested, 0.28% active;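 active = inhibition of at least 40% at 20 µM, with no more than 30% in the related APOBEC3A deaminase screen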
Target sequence (Q9HC16 whole entry, looked up): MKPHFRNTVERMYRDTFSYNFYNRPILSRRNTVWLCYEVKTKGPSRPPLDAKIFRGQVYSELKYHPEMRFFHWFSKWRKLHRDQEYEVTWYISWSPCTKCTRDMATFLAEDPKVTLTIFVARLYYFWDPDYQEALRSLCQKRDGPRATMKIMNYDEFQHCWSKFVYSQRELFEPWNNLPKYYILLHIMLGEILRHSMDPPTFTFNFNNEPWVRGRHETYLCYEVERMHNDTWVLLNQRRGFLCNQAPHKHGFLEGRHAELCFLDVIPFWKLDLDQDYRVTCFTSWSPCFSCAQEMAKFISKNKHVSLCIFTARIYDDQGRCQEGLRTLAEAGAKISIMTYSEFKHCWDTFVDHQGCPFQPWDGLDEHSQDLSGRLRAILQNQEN
A3A deaminase: inhibitors of human APOBEC3A DNA deaminase | 330,000 tested, 0.41% active | P31941 | inhibition, % at 20 µM | recombinant A3A, FAM/TAMRA ssDNA deamination fluorescence;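 active = at least 40% inhibition at 20 µM here, with at most 30% in a related deaminase screen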
Target sequence (P31941 whole entry, looked up): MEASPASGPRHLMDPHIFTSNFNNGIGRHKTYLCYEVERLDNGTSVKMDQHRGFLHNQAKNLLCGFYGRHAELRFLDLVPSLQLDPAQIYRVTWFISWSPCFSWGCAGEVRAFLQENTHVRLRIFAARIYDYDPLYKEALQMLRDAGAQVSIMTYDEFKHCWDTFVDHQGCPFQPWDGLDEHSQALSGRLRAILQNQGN
PfG6PD inh: PfG6PD (Plasmodium falciparum) enzyme inhibition; PfGluPho enzyme, NADPH resazurin-diaphorase fluorescence; inhibition, % at 20 µM; 350,000 tested, 0.78% active;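 active = inhibition reaching at least a set limit at 20 µM in the primary screen, cut at about 59% in these data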
PfM18AAP inh: blocks P. falciparum M18 aspartyl aminopeptidase; recombinant PfM18AAP, H-Glu-NHMec fluorogenic cleavage; inhibition, % at 7.35 µM; AID 1822; 290,000 tested, 1.2% active;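 active = inhibition above the campaign mean inhibition over all tested compounds plus 3 SD, cut at about 28% in these data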
Yeast superoxide: yeast age-related superoxide inhibition as caloric restriction mimetic. superoxide response (% of plate mean), % at 10 µM. 330,000 tested, 0.18% active. S. cerevisiae aged cells, superoxide DHE fluorescence; hits give low values;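 active = superoxide response under a set limit, about three screen SD below normal, cut at about 65% in these data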;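 also: yeast aged for seven days with compound at 30 °C before DHE staining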
A3A conf: confirmation of human APOBEC3A DNA deaminase inhibitors; shares compounds with A3A deaminase; recombinant A3A, ssDNA deaminase UDG fluorescence assay; inhibition, % at 20 µM; 1,400 tested, 63% active; AID 493151;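 active = inhibition reaching a set limit, 80% of the first screen's cutoff, at 20 µM in any replicate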
UDG A3A counter: UDG inhibition in APOBEC3A counter-screen; shares compounds with A3A deaminase; UDG counterscreen, FAM/TAMRA uracil oligo fluorescence; inhibition, % at 20 µM; 1,000 tested, under 10 active; call rule not given here
A number is an active result; 0 = inactive; - = not tested or not shown. This is a sample that favours compounds with a hit; in the whole collection about 2.4% have one here.

SMILES	APOBEC3G inh	A3A deaminase	PfG6PD inh	PfM18AAP inh	Yeast superoxide	A3A conf	UDG A3A counter
Cn1c(SCC(=O)Nc2ccc3c(c2)oc2ccccc23)nnc1-c1ccccc1	0	46	0	0	0	60	0
CC1CCCN(S(=O)(=O)c2ccc(NC(=O)CN3C(=O)NC(C)(c4ccccc4)C3=O)cc2)C1 (stereo unspecified)	0	0	0	-	0	-	-
CCCCCCCn1c2c(c(=N)c3ccccc31)CCC2	0	74	0	0	0	78	0
COc1cc(OC)c2ccc(=O)oc2c1C(CC(=O)N1CCCC1)c1ccc2c(c1)OCO2 (stereo unspecified)	0	47	0	-	0	0	-
COc1cccc(N2CCN(c3ccc4nnc(CCC(=O)Nc5ncccc5C)n4n3)CC2)c1	0	0	0	0	0	-	-
CC(Nc1cc(C)cc(C)c1)=[N+](C)CCNS(=O)(=O)c1ccc(Cl)cc1	0	45	0	0	0	67	0
C[N+]1(CC(=O)OCCCc2ccccc2)CCCC1	0	55	0	0	0	81	0
Cn1c(=O)c(C(=O)COC(=O)c2cc(-c3ccco3)nc3ccccc23)c(N)n(CC2CC2)c1=O	0	47	-	0	0	32	-
COc1ccc(NC(=O)c2cc(-c3ccco3)nc3ccccc23)cn1	0	52	0	-	0	45	0
Cc1cc(N(C)C)cc(C)c1N=Nc1cc[n+]([O-])cc1	-	-	0	-	-	-	-
CC1Sc2ccc(S(=O)(=O)N3CCC(C(=O)NCC(C)c4ccccc4)CC3)cc2NC1=O (stereo unspecified)	0	0	0	0	0	-	-
C=CCN1CCc2nc(N)sc2CC1	-	-	0	0	-	-	-
CCc1nc(-c2ccc(C)nc2OC)no1	0	67	0	0	0	62	0
CC1CCCCN1CC(=O)Nc1ccc2c(c1)OCO2 (stereo unspecified)	0	0	0	-	0	-	-
O=C(COC(=O)Cc1cccc(C(F)(F)F)c1)Nc1cccc2ccccc12	0	41	0	0	0	0	0
COc1ccc(S(=O)(=O)/N=C2/NC(=O)/C(=C/c3ccco3)S2)cc1	0	46.4	0	0	0	23.7	0
CN(CCCS(=O)(=O)[O-])c1ccc(/C=C/c2ccc3ccccc3[n+]2C)cc1	0	58	0	0	0	68	0
O=C(NCc1ccc(N2CCCC2=O)cc1)c1cc(COc2c(F)cccc2F)on1	0	0	0	0	0	-	-
CC(C)CNC(=O)c1ccccc1C(=O)NC1(C(=O)NCC(C)C)CCCC1	-	-	0	-	-	-	-
CN(CC(=O)Nc1cc(Cl)ccc1-n1cncn1)Cc1ccccc1N1CCOCC1	-	-	0	-	-	-	-
CCOC(=O)C1C(=O)C(=O)N(C2CCCCC2)C1C(=O)OCC (stereo unspecified)	-	-	0	-	-	-	-
CCOC(=O)N1CCN(c2ccc(C(=O)c3cccc(F)c3)cc2)CC1	0	45	0	0	0	0	0
O=C(Nc1nnc(C2CCCCC2)s1)c1ccc(Br)s1	0	0	0	0	0	-	-
CCc1noc(C)c1C(=O)N(CCOC)c1c(N)n(CC(C)C)c(=O)[nH]c1=O	0	43	0	0	0	0	-
C[N+](C)(C)CCN(Cc1ccc(Cl)cc1)c1ccccn1	0	58	0	0	0	68	0
SMILES	APOBEC3G inh	A3A deaminase	PfG6PD inh	PfM18AAP inh	Yeast superoxide	A3A conf	UDG A3A counter
Cc1ccccc1-c1noc(CNC(=O)c2ccco2)n1	0	0	0	0	0	-	-
COc1cc(C(=O)NCC2CCCN2S(=O)(=O)c2cccs2)cc(OC)c1OC (stereo unspecified)	0	0	0	-	0	-	-
CN(C)c1ccc(/C=C/c2ccc3ccccc3[n+]2C)cc1	0	0	0	0	0	-	-
C[n+]1ccc(/C=C/c2c[nH]c3ccc(F)cc23)cc1	0	49	0	0	0	45	-
COc1cccc(OC)c1C(=O)Nc1ccncc1	0	0	0	-	0	-	-
O=C(COc1cc(F)ccc1[N+](=O)[O-])Nc1cccc(S(=O)(=O)NC2=NCCC2)c1	0	0	0	-	0	-	-
COc1ccc(NC(=O)/C(C#N)=C\c2ccc(Br)o2)cc1	0	71	0	0	0	42	0
O=C(OCc1cn([C@H]2C[C@H](c3ccccc3)N(Cc3cccs3)C[C@@H]2O)nn1)c1ccccc1	-	-	0	-	-	-	-
CC1(C)CC(N2CCCC2)=CC(=[N+]2CCCCC2)C1	0	51	0	0	0	71	0
CC(C)N(Cc1ccccc1)C(=O)CN1C(=O)NC(Cc2ccccc2)(c2ccccc2)C1=O (stereo unspecified)	0	0	0	0	0	-	-
COc1ccccc1N1CCN(C(=O)c2cc(-c3ccc(F)cc3)[nH]c2C)CC1	0	0	0	0	0	-	-
O=C(CNC(=O)c1ccco1)OCc1ccccc1F	0	0	0	-	0	-	-
C[N+]12CCCCC1[C@@H](CO)CCC2 (stereo partly specified)	0	56	0	0	0	71	0
Nc1nc2c(s1)CCCCCCCCCC2	0	50	0	0	0	38	0
Cc1nn(-c2ccccc2)c2nc(-c3ccco3)cc(C(=O)O)c12	0	67	0	0	0	48	0
Cc1cccc(C)c1NC(=O)CNC(=O)c1ccccc1OCc1ccccc1	0	0	0	-	0	-	-
CC(C)(C)c1ccc(CCC2OCC(C[N+]3(C)CCOCC3)O2)cc1 (stereo unspecified)	0	45.1	0	0	0	72.6	0
Cc1ccc(C(=O)CSc2nnc(-c3cccs3)n2C)o1	0	0	0	0	0	-	-
O=C(CCS(=O)(=O)c1ccc(Br)cc1)NCCc1ccccc1	0	0	0	0	0	-	-
C[N+]1(CC(=O)OCCCc2ccccc2)CCCCC1	0	48	0	0	0	83	0
NC(=O)C[N+]1(CC#CC(O)(c2ccccc2)c2ccccc2)CCCC1	0	51	0	0	0	71	0
CCOc1cc(/C=N/NC(=O)c2ccc(N(C)S(=O)(=O)c3ccccc3)cc2)ccc1OC	0	0	0	0	0	-	-
O=C(CSc1ccccn1)Nc1cccc2ccccc12	0	60	0	0	0	44	0
c1cc[n+](CCC[n+]2ccccc2)cc1	0	71	0	0	0	88	0
CN(C)c1ccc(/C=C2\Oc3ccc(C#Cc4cccc(N)c4)cc3C2=O)cc1	0	0	0	-	0	-	-
COc1ccc(Nc2nnc(C)c(=O)[nH]2)c(OC)c1	0	0	0	0	0	-	-
CCOc1ccc(NC(=O)c2cc3ccccc3cc2O)cc1	0	63.0	0	0	0	51.6	0
O=C(CN1CCOCC1)N/N=C/c1ccc(-c2ccc(C(=O)O)cc2)o1	0	43	0	0	0	85	0

High-throughput results: PubChem BioAssay, several laboratories
